The whole screen tested about 48,000 compounds, of which about 13,000 (27%) showed an effect of 50% or more. The list shows a part of the results.
Test system: Wolbachia pipientis
Assay: Anti-Wolbachia Cell-Based Screen
Assay type: functional
Set-up: scale not given: in the data most compounds retested in dose-response had high values
Conditions: 5 µM

Row | Compound | Percent Effect [%]
1 | Cc1nc(C2CCCN2C(=O)CCOCc2ccccc2)no1 (configuration not stated) | 99.19
2 | c1ccc(CCN2CCN(C3CCOC4(CCOCC4)C3)CC2)nc1 (configuration not stated) | 69.95
3 | CC(C(=O)NCc1cccs1)N1CCN(Cc2nccn2C)CC1 (configuration not stated) | 4.204
4 | CN(C)C1CCCN(C(=O)CCc2csc(N)n2)CC1 (configuration not stated) | -10.57
5 | CCC(=O)Nc1nnc(CCCOc2ccccc2)s1 | -6.738
6 | Cc1ccccc1C(=O)N1CCCn2nnc(Cn3cccn3)c2C1 | -4.319
7 | CC(C)NC(=O)N1CCCCC1c1nnc2n1CCNC2 (configuration not stated) | 134
8 | CCC(=O)NCC(=O)Nc1c(C)cnn1Cc1cc(F)ccc1F | -6.238
9 | CCSCc1cccc(NC2CCN(C)C2=O)c1 (configuration not stated) | -4.409
10 | Cc1ccc2c(n1)N(CCn1cccn1)CCN(CC1CC1)C2.O=C(O)C(F)(F)F.O=C(O)C(F)(F)F | 102.9
11 | CN1C(=O)[C@H]2CC[C@@H]1CN(c1ncnc3ccsc13)C2 | 78.97
12 | O=C(N[C@]12CC1CN(C(=O)c1ccco1)C2)c1cccc(F)c1 (some centres not stated) | -50.8
13 | Cc1nc(CNCC2CCCN2c2cccnn2)cs1 (configuration not stated) | -2.276
14 | CC(C)NC(=O)N1CCC(c2nccn2C(C)C)CC1 | 0.5032
15 | O=S1(=O)CCC(S(=O)(=O)c2cccc(S(=O)(=O)N3CCCCCC3)c2)C1 (configuration not stated) | 99.56
16 | Cc1cc(C)n(-c2ccc(C(C)NS(N)(=O)=O)cc2)n1 (configuration not stated) | -26.74
17 | CC(NCc1ccc(OCC(N)=O)cc1)c1ccc(Cl)c(Cl)c1.Cl (configuration not stated) | 11.22
18 | Cc1cc(CC(C)Nc2nc(-c3cccnc3)nc3c2CNC3)[nH]n1 (configuration not stated) | -2.115
19 | Cc1noc(C)c1CN1CCC2(CC1)NC(=O)CC2c1cnn(C)c1 (configuration not stated) | 100
20 | CN1Cc2cc(F)ccc2N(CC(C)(C)O)CCC1=O | 116.8
21 | COc1cccc(-c2cc(C3CCCNC3)ccn2)c1 (configuration not stated) | 179.8
22 | CC(=O)N1C[C@@H](c2ccsc2)[C@@H]2CN(Cc3ccccc3C)CC[C@@H]21 | 115.6
23 | Cc1nc(CN2CCCN(CCOc3cccc(C#N)c3)CC2)no1 | 11.38
24 | O=C(Cc1ccccc1F)NCC1CCN(CCc2ccccc2)C1 (configuration not stated) | -7.846

Row | Compound | Percent Effect [%]
25 | Cl.Cl.Cl.OC(CN1CCN(Cc2cccnc2)CC1)c1cccs1 (configuration not stated) | -1.04
26 | N[C@@H]1CC[C@@H](NC(=O)c2ccccc2OC(F)(F)C(F)F)C1 | 3.993
27 | Cc1ccc(C(C(=O)NCCc2nc(C)cc(=O)[nH]2)N(C)C)cc1 (configuration not stated) | -13.39
28 | Cc1nonc1C(=O)N1CC[C@@]2(O)CCN(C3CCCCC3)C[C@H]2C1 | -5.278
29 | CCn1cc(NC(=O)NCC(O)CN2CCCCC2)cn1 (configuration not stated) | -8.278
30 | Cc1cc(CC(=O)NCC(O)COc2ccc(F)c(F)c2)n[nH]1 (configuration not stated) | -4.204
31 | Cc1cccc(NC(=O)N2Cc3c(CN(C)C)nn(C)c3C2)c1 | -10.1
32 | O=S(=O)(NCCC(O)c1cccs1)c1ccccc1 (configuration not stated) | 2.573
33 | COc1ccccc1OCCC(=O)NCc1ncc(C)c(OC)c1C | -4.89
34 | Fc1cc(CN2CCOC3(CCOCC3)C2)ccc1OC(F)F | -0.1745
35 | CCS(=O)(=O)Nc1ccn(Cc2cccc(Cl)c2)n1 | -21.52
36 | CC(=O)Nc1nc(C2CCN(CC(N)=O)CC2)cs1 | -6.255
37 | CCOc1cc(=O)n2c(c1C(=O)OCc1ccc(OC)cc1)CCCC2 | 91.51
38 | Cc1ncsc1CN1CC[C@H]2OCC[C@@]2(C(=O)N(C)C)C1 | 3.882
39 | O=C(Nc1ccccc1F)NC1(CO)CCOCC1 | 2.484
40 | Cc1nc2nc(C)c3c(=O)n(-c4ccn[nH]4)ccc3n2n1 | 1.096
41 | OC1CCN(Cc2ccc(CNc3ncc(Cl)cc3F)cc2)CC1 | 12.54
42 | O=C(O)C(F)(F)F.O=C(O)C(F)(F)F.c1cnn(CCCO[C@@H]2CN(C3CCOCC3)[C@@H]3CCCO[C@@H]32)c1 | 99.23
43 | CCc1ccc(CN2CCN(c3cccc(OC)c3)C(=O)C2)nc1 | 111.5
44 | COc1cccc(NC(=O)CN(C(C)C)C2CC2)c1 | 1.237
45 | Cc1cc(C)n(CC2CCCCN2CC(=O)Nc2c(C)n[nH]c2C)n1 (configuration not stated) | 1.6
46 | CN(C)C[C@H]1C[C@H](CO)CN(C(=O)c2cc(S(N)(=O)=O)ccc2F)C1 | -6.33
47 | CCN(CC(=O)NCCc1nc(C)no1)Cc1ccc(Cl)cc1 | -3.181
48 | Cc1cc(C(=O)N2C[C@H]3CC[C@@H]2CN(Cc2ccccn2)C3)nc(C)n1 | -8.906

Row | Compound | Percent Effect [%]
49 | N[C@H]1CN(C(=O)CCc2cc(Cl)no2)C[C@@H]1c1ccccc1 | 0.8182
50 | Cc1ccc(C(=O)Nc2ccccc2N2CCCC2)n1C | 84.28
51 | CCc1cc(=O)[nH]c2nnc(SCC(=O)OC)n12 | -19.07
52 | Cc1cc(C)n(CC2CCCN2C(=O)c2ccnc(N(C)C)c2)n1 (configuration not stated) | 141.4
53 | O=C(OC1CCC1)c1ncccc1OCC(F)(F)F | -10.44
54 | CCCN(Cc1cccnc1)C(=O)C1CCS(=O)(=O)CC1 | -18.37
55 | COCCn1cc(C(=O)N2CCCC2c2noc(C)n2)ccc1=O (configuration not stated) | 10.03
56 | COc1ccc(CCN2CCC(N3CCN(C)C3=O)CC2)cc1 | -2.52
57 | Cc1ccc(O)c(C(=O)N2CCC(CN3CCCCCC3)CC2)c1 | 5.424
58 | Cn1cc(N2CCC(NC(=O)c3ccccc3Cl)C2=O)cn1 (configuration not stated) | -3.21
59 | CCC(=O)N1CCC(c2nc(O)c3c(n2)CN(C2CCCCC2)CC3)C1 (configuration not stated) | 94.52
60 | Cc1cc(C)n(CC2CN(Cc3nc4ccccc4s3)CCO2)n1 (configuration not stated) | 100.5
61 | COC(=O)c1ccc(C(=O)NCC2(O)CCOCC2)cc1 | 130.4
62 | CCC(=O)N1CCC2(CCC(N3CCCC3)c3ccccc32)CC1.O=C(O)C(F)(F)F (configuration not stated) | 3.41
63 | CC(C)Cc1cc(C(=O)N2CCCN(c3ncccn3)CC2)[nH]n1 | -10.26
64 | Cc1cnccc1Cn1ccnc1C1CCOC1 (configuration not stated) | -17.66
65 | Cn1cccc1C(O)CNS(=O)(=O)c1ccccc1F (configuration not stated) | -11.88
66 | CCOc1ccc(C(=O)N2Cc3cnc(CC)nc3C2)o1 | -12.82
67 | CC1(C)CN(Cc2ccncc2)CCS1(=O)=O | 93.26
68 | Fc1cnc(N2CCC3(CC2)CC(OCc2cccnc2)CO3)nc1.O=C(O)C(F)(F)F.O=C(O)C(F)(F)F (configuration not stated) | -2.608
69 | CN(CCc1ccccn1)S(=O)(=O)N1CCCC1c1ccco1 (configuration not stated) | 10.93
70 | CN(C)c1nc2c(c(=O)[nH]1)Cc1ccccc1OC2 | -4.691
71 | CCc1cnc(CN2CCC(N(C)Cc3noc(C)n3)C2)o1 (configuration not stated) | 97.22
72 | CN(Cc1cnn(C)c1)C(=O)CN1CCCC(Cn2cncn2)C1 (configuration not stated) | 99.58

Source: ChEMBL document CHEMBL3988442, “University of Dundee, Small-Polar-MMV Screening Library” (2021)
